Shiga inhibitor: blocks Shiga toxin action in Vero cells; inhibition, % at 38.7 µM; AID 2315; Vero cells, Shiga toxin protein synthesis inhibition reporter; actives 9.2% (n = 290,000); in the data active = inhibition mostly above about 28%, no sharp cut-off; inactive = mostly below about 43%; also: 0% is about no effect
FBPA Giardia inh: blocks Giardia fructose-bisphosphate aldolase activity; purified Giardia FBPA; A8B2U2; Potency, µM (highest dose often 59.6 µM), for inactives: at the highest dose activity, negative = inhibition, usual class: inhibitors; actives 0.71% (n = 290,000); also: potency is read from the fitted curve at half-maximal effect; % is scaled to controls: 0 for no effect and ±100 for the full control effect; nearly all actives have a fitted effect of over 55% in size
Target sequence (A8B2U2 whole entry, looked up): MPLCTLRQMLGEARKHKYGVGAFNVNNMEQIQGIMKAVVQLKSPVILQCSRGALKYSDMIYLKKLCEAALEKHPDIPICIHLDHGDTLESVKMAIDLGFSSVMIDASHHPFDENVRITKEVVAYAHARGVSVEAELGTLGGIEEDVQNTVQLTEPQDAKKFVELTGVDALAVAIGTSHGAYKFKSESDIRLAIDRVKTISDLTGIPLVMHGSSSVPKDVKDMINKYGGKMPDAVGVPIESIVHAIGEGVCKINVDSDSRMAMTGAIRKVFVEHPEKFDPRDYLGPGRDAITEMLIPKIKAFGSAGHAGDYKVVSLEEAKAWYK
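40 nM FBPA preincubated 10 min at RT with compound (up to 57.5 uM final), then substrate plus GAPDH/TPI/NAD/arsenate coupling and diaphorase/resazurin added. Fluorescence read after 20 min at RT, 525/598 nm.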
NS1 function inh: influenza NS1 inhibition; Potency, µM (series often up to 46.1 µM), for the others: at the top dose activity, positive = more growth; actives 0.4% (n = 270,000); calls by dose curve; also: potency is read from the fitted curve at half-maximal effect; actives are rising curves; nearly all actives have a fitted effect of over 50% in size
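Recovery from NS1-induced slow growth read by OD600 in budding yeast switched to galactose assay medium (pH 6.0, -URA) at 1:100 dilution. Compound 23 nl per well; the matching strain lacking NS1 serves as control.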
Cycloheximide cs: counter-screen hit for Shiga toxin inhibitors, cycloheximide; cell reporter, cycloheximide protein synthesis inhibition counterscreen; max response, %; actives 12% (n = 300,000); in the data active = max response mostly above about 13%, no sharp cut-off; inactive = mostly below about 14%; also: read at 38.3 µM for the half of the compounds with a filed dose; 0% is about no effect
LmPK inh: blocks Leishmania mexicana pyruvate kinase activity; purified LmPK, Kinase-Glo ATP luminescence, 1 h; Potency, µM (top dose mostly 57.5 µM), without a hit: at the top dose activity change, negative = inhibition, actives largely listed as inhibitors; actives 0.37% (n = 290,000); also: potency is read from the fitted curve at half-maximal effect; % is scaled to controls: 0 for no effect and ±100 for the full control effect
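0.1 nM LmPK, 0.5 mM PEP, 0.1 mM ADP; 50 mM imidazole pH 7.2, 7 mM MgCl2, 50 mM KCl; 1 h RT. Kinase-Glo luminescence readout, normalized to no-enzyme (full inhibition) and uninhibited wells.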
* = called active by the depositor; ? = inconclusive; / = no result shown; + = active, no number; [ ] = remark or other dose. Rows were chosen to be rich in hits. Some 14% of all compounds tested hit in one or more screens of this group. Unless noted, calls follow the shape of the dose curve; as a rule, active = well fitted curve in the direction sought with a large enough effect; inconclusive = small, poorly fitted or top-dose-only effect, or another doubt; inactive = no such curve, though single readings can be large; an effect the other way counts as inactive or inconclusive.

SMILES	Shiga inhibitor	FBPA Giardia inh	NS1 function inh	Cycloheximide cs	LmPK inh
CCOC(=O)C1CCN(C(=O)COc2ccc(S(=O)(=O)N3CCOCC3)cc2C)CC1	-9	-3%	5%	-2	1%
C=CCOc1ccc(/C=C2\SC(=Nc3cccnc3)NC2=O)cc1	22	6%	4%	10*	-3%
COc1cc(OC)cc(C(=O)NCCNc2nc3cc(C)cc(C)c3cc2C#N)c1	/	7%	9%	-2	4%
O=C(CCN1CCN(CCO)CC1)Nc1ccc(C2CCCC2)cc1	-4	-12%	5%	2	3%
COc1cc(/C=C/C(=O)c2ccc3c(c2)OCO3)cc(Cl)c1O	25	-8%	-48%	8	-2%
Brc1ccccc1OCCCCn1cnc2ccccc21	42*	-1%	-8%	26*	1%
Cc1cccc(N(C(=O)c2csnn2)C(C(=O)NC2CCCCC2)c2ccncc2)c1 (configuration not stated)	-3	-14%	-6%	-2	-6%
CC(=O)Cc1nsc(NC(=O)c2ccco2)n1	2	4%	-2%	-1	-6%
CCOc1cc(/C=C2\N=C(SC(C)C(N)=O)N(c3ccc(OC(F)F)cc3)C2=O)ccc1O (configuration not stated)	-7	/	15%	1	0%
CCc1ccc(NC(=O)c2ccc(NC3=NC4CS(=O)(=O)CC4S3)cc2)cc1 (configuration not stated)	12	/	-11%	-2	-4%
O=C(Nc1cccc(-c2nc3ccccc3[nH]2)c1)c1cccc(NC(=O)c2ccco2)c1	-19	4%	4%	-7	2%
Cc1[nH]c2ccccc2c1-c1nc2ccccc2[nH]c1=O	64*	5%	8%	9	1%
CC(C(=O)OCc1nnc(-c2ccccc2)o1)N1C(=O)C2CCCCC2C1=O (configuration not stated)	70*	-5%	/	37*	-4%
O=C(Cc1ccccc1F)Nc1ccc2c(c1)CCC2	73*	-12%	-4%	28	0%
CCC(NC(=O)C1C2C=CC(C2)C1C(=O)O)c1ccc(C)cc1 (configuration not stated)	10	10%	9%	-4	-1%
CCOc1ccc2nc(N3CCC(C(=O)N4CCN(c5ccccn5)CC4)CC3)sc2c1	20	0%	-36%	0	-4%
CS(=O)(=O)N1N=C(c2ccccc2)CC1c1ccc2c(c1)OCO2 (configuration not stated)	99*	0%	9%	66*	4%
C=CCNc1ncnc2c1[nH]c1ccc(Cl)cc12	82*	-3%	-54%	37*	6%
OCCn1ccc(-c2ccccc2OCc2ccc(F)cc2)n1	-7	11%	2%	-4	1%
CCOc1ccc(C(=O)N2CCN(Cc3ccccc3)CC2)cc1OCC	14	10%	-11%	-2	-1%
Cc1ccc(-c2noc(-c3ccccc3C(=O)N3CCOCC3)n2)cc1	2	4%	-7%	12	2%
Cc1nn(-c2ccc(N3CCOCC3)nn2)c(C)c1CCC(=O)N1CCN(C)CC1	-4	1%	1%	6	1%
COc1ccccc1C(=O)Nc1ccc2c(c1)nc(CCNC(C)=O)n2C	26	0%	7%	17*	-1%
OCC1CCN(Cc2nc(Cc3ccccc3Cl)no2)CC1	24	1%	-1%	12*	7%
CCCN1CCC(=O)N(CCO)CC1	-3	-9%	35%	-1	6%
SMILES	Shiga inhibitor	FBPA Giardia inh	NS1 function inh	Cycloheximide cs	LmPK inh
CCOC(=O)CCSc1nc(C)c2cc(C)c(C)cc2n1	44*	2%	0%	30*	7%
COc1cccc(/C=C2\SC(=O)N(CC(=O)NCCCn3ccnc3)C2=O)c1	29*	2%	7%	11	-1%
O=C(/C=C/c1ccco1)NC(=S)Nc1ccc(Cl)cn1	88*	-20%	0%	29	3%
COc1ccc(-n2c(COc3cccc4cccnc34)nnc2SCC(=O)O)cc1	15	1%	1%	-1	5%
Clc1ccccc1OCCn1cnc2ccccc21	72*	-3%	-97%	31*	-3%
CCN1CCN(c2nc3c(C)cccn3c(=O)c2C=C(C#N)C#N)CC1	6	2%	-1%	8	2%
CCn1c(NC(=O)C2CCCCC2)nc2ccccc21	36*	12%	-4%	26*	2%
COc1ccc(C(=O)Nc2nc(C)c(C(=O)N(C)C)s2)cc1OC	16	4%	-6%	30*	-7%
O=C(CSc1n[nH]c(=O)n1Cc1ccco1)c1ccc(F)cc1	14	6%	0%	1	3%
Cc1occc1-c1nc(-c2ccncc2)no1	80*	5%	0%	34*	?
COc1cc2cccc(OC)c(=O)c2c(O)c1OC	23	-1%	-4%	34*	-4%
Cn1cccc1/C=N/NC(=O)c1cc2ccccc2cc1O	67*	?	-13%	21*	-8%
COc1cc(/C=N/N=C(/N)c2nonc2N)cc(Br)c1OCc1cccc(C)c1	23	-3%	1%	21*	-1%
Cc1ccc(C)c(S(=O)(=O)N2CCN(C(=O)Cn3cnc4c3c(=O)n(C)c(=O)n4C)CC2)c1	-5	/	5%	-2	-9%
Cc1ccc(NC(=O)c2cc(N(C)C)ccc2[P+](=O)O)cc1	105*	15%	5%	84*	5%
COc1ccc(/C(C)=N/NC(=O)c2ccccc2N)cc1	78*	1%	/	34*	-5%
COCCCNC(=S)NNC(=O)c1ccc(C(C)(C)C)cc1	-19	4%	-1%	3	6%
Cc1c(NC(=O)c2cc3c(s2)-c2ccccc2OC3)cccc1[N+](=O)[O-]	11	-6%	-11%	16*	1%
O=C(CNC(=O)N1CC(=O)Nc2ccccc21)NCCc1cccc(F)c1	4	0%	27%	-3	-3%
COc1ccc(OC)c(NS(=O)(=O)c2c(C(=O)N3CCCCCC3)c(C)n(C)c2C)c1	-13	-12%	13%	-2	8%
CC(=O)N1CCN(S(=O)(=O)c2cccc(C(=O)OCC(=O)N3CC(=O)Nc4ccccc43)c2)CC1	25	3%	/	16*	6%
COc1ccc(NC(=O)C(C)N(C)Cc2ccc3ccccc3c2)cc1 (configuration not stated)	17	4%	-17%	0	-3%
COC(=O)c1ccc(Cn2nnc3c(=O)[nH]c(C4CCCN(S(=O)(=O)c5cccc(Cl)c5)C4)nc32)cc1 (configuration not stated)	10	-5%	4%	-3	-2%
O=C(O)c1ccc(SSc2ccc(C(=O)O)cn2)nc1	/	/	-6%	/	/
S=C(NCCc1ccccn1)NC1CCCCC1	27*	-5%	11%	42*	-1%
SMILES	Shiga inhibitor	FBPA Giardia inh	NS1 function inh	Cycloheximide cs	LmPK inh
Cc1c(Cl)c([N+](=O)[O-])nn1CCCC(=O)NCCc1ccccc1	102*	1%	/	31*	0%
CCOC(=O)Nc1ccc2nc(N3CCCCCC3)sc2c1	126*	2%	-40%	34*	-1%
CCOC(=O)C1CCCN(Cc2ccc(OCc3ccccc3)c(OC)c2)C1 (configuration not stated)	/	-29%	-13%	18*	1%
COc1cccc2nc(-c3cccs3)nc(NN3C(=O)C=C(C)C3=O)c12	32	-18%	/	26	/
CCC(C)(C)C1CCc2[nH]nc(C(=O)N/N=C(\C)c3ccco3)c2C1 (configuration not stated)	107*	-3%	10%	61*	4%
COc1cccc(NC(=O)CSc2nc3ccccc3nc2N2CCCC2)c1	57*	-12%	-4%	37*	-4%
O=S(=O)(Nc1ccc(Cl)cn1)c1cccs1	-2	-13%	-6%	-12	2%
O=C(CSc1n[nH]c(=O)n1-c1cccnc1)Nc1ccccc1	33	/	10%	-2	-6%
CCCNC(=S)NC1CC2CCCC(C1)N2Cc1ccc(F)cc1 (configuration not stated)	-8	?	29%	-7	2%

From PubChem
